About 83,000 compounds went through this panel and 20% of them were active in at least one assay; those are over-represented in the sample as a whole.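 A percent growth of 40 corresponds to 60% growth inhibition; 0 means no net growth; -100 means all cells died. Active threshold: below 10.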 Calls of active or inactive are those of the source.

In the first experiment the test system is A498 renal. The experiment is described as follows: NCI-60 one-dose screen, 48 h (100 = growth as untreated, 0 = no growth, -100 = all killed). The following applies: 10 µM unless noted.
For `c1cnc2ccc3ncccc3c2c1`, the growth was 96.5% (inactive).
Same read-out and setting: in the case of `CCCCCCCCCCSc1ncnc2nc[nH]c12` it was 61.4% (inactive); in that of `Clc1ccc2c(Nc3ccc4oc(NCCN5CCCC5)nc4c3)ccnc2c1`, 90.6% (inactive).
Take `CCN(CC)CCCNCCCNc1cc(OC)cc2cccnc12`: the growth was 76.4% (inactive).
Turning to `CCCCCCCCCCCCNc1ncnc2[nH]ncc12`, the growth was 50.4% (inactive).
Still for that read-out and setting: the result for `CCCCCCCC/C=C/CCCCCCCC1=NC(C)(C)CN1CCO` reads 89.2% (inactive).
The same measure, in the same setting: the result for `O=C(CN1CCCCC1)Sc1nnc2sc3ccccc3n12` reads 107% (inactive); that for `c1cncc(CNc2ccccc2-c2nnc(Nc3ccc4c(c3)OCO4)o2)c1`, -0.133% (active); that for `CC(=O)NC1(C(=O)O)CCCC1`, 105% (inactive).
The same measure, in the same setting: the result for `CCCCCCCCCCCCCCCCN=C(CC(=O)O)C(=O)O` reads 95.6% (inactive); that for `c1ccc(N2CCN(c3nncc4ccccc34)CC2)nc1`, 97.8% (inactive).
`O=c1[nH]c(Cl)nc2c1cnn2-c1ccccc1`: the growth is 84.1% (inactive).
For the compound `ClC1=C(Cl)C(Cl)=C(Cl)C1=C/C=C/c1ccccc1`, the growth was -87.4% (active).
On the same count and under the same terms, the result for `CN(CC(=O)N(Cc1ccc(C2CCCCC2)cc1)c1ccc(C(=O)O)cc1)S(=O)(=O)c1c(F)c(F)c(F)c(F)c1F` reads 93.4% (inactive).
As to `COc1ccc(C2CC(c3cccc(Nc4ccnc5cc(Cl)ccc45)c3)=NN2C=O)cc1` (stereo not drawn), the growth was 7.17% (active).
As to `CCCCCCCCCCCCCCCCCC1=NC(C)(C)CN1CCO`, the growth is 117% (inactive).
Turning to `COc1ccc(CCN2CCCN3C2=Nc2ccccc2S3(=O)=O)cc1`, the growth is 0.819% (active).
Still for that read-out and setting: the result for `CCOC(=O)c1cc(-c2cccnc2)nc2c(Cl)cc(Cl)cc12` reads 103% (inactive).
As for `CCC(C)(C)C(=O)O[C@H]1C[C@@H](C)C=C2C=C[C@H](C)[C@H](CC[C@@H]3C[C@@H](O)CC(=O)O3)[C@H]21`, the growth was -38.8% (active).
Take `O=C1C(=O)c2ccc(Br)cc2-c2cc(Br)ccc21`: the growth was 115% (inactive).
Same read-out and setting: the result for `CCOC(=O)c1c(C)c(C(=O)OCC)n(C)c1C` reads 83.9% (inactive); that for `COc1ncc(-c2ccc3nccc(C#CCN4CCN(S(C)(=O)=O)CC4)c3c2)cc1NS(=O)(=O)c1ccc(F)cc1F`, -52.9% (active); that for `COc1ccc2c3c(c(OCCCN(C)C)nc2c1)-c1ccc(Cl)cc1C3=O`, 60.9% (inactive).
On the same count and under the same terms, in the case of `CC1=CC(=O)C(C(C)=Nc2ccccc2Cl)C(=O)O1` (stereo not drawn) it was 85.7% (inactive).
Turning to `C=C(C[C@](O)(C(=O)/C=C/c1ccc(Cl)cc1)C(=O)OC)c1ccccc1`, the growth is 97.1% (inactive).
With `Nc1ccc(C2=Nc3cccc4cccc(c34)S2)cc1`, the growth is 55.9% (inactive).
In the case of `COc1cc(C2CC(c3ccc(C)cc3)=NN2C(C)=O)ccc1Oc1ccnc2cc(Cl)ccc12` (stereo not drawn), the growth was 64.3% (inactive).
`CSc1ncc2ncn(C3OC(CO)C(O)C3O)c2n1` (stereo not drawn): the growth was 99.6% (inactive).
Same read-out and setting: in the case of `COc1ccc2nc3cc(Cl)ccc3c(Nc3cc(C(C)C)c(O)cc3C)c2c1` it was 60.2% (inactive); in that of `O=C(Nc1ccc(Cl)cc1Cl)Nc1ccc(-c2cccnc2)cc1N1CCC(CO)CC1`, 6.41% (active); in that of `COc1ccc2c(c1)C(=O)c1c-2c(OCCCN(C)C)nc2cc(Br)ccc12`, 76.3% (inactive).
On the same count and under the same terms, the result for `CC(O)c1nc2c(c(=O)n(C)c(=O)n2C)n1C` (stereo not drawn) reads 105% (inactive).
Still for that read-out and setting: in the case of `COc1cc(Oc2cc(-c3cccnc3)ccc2NC(=O)Nc2ccc(F)cc2F)cc(OC)c1OC` it was 89.9% (inactive); in that of `O=C(/C=C/c1ccccc1Cl)c1ccc(O)cc1`, 91.9% (inactive); in that of `CN1CCN(Cc2ccc(NC(=O)c3[nH]ncc3Nc3ccnc4ccnn34)cc2)CC1`, 74.4% (inactive).
On to `Cc1cc(C(C)(C)c2cc(C)c(O)c(CN(C)C)c2)cc(CN(C)C)c1O`, for which the growth is 69.5% (inactive).
Still for that read-out and setting: the result for `N#Cc1c(N)[nH]c(S)c1C#N` reads 76.2% (inactive).

The next experiment relates to CCRF-CEM leukemia. The experiment is described as above. The following applies: 10 µM unless noted.
For the compound `c1cnc2ccc3ncccc3c2c1`, the growth is 98.9% (inactive).
Same read-out and setting: in the case of `CCCCCCCCCCSc1ncnc2nc[nH]c12` it was 57.9% (inactive); in that of `Clc1ccc2c(Nc3ccc4oc(NCCN5CCCC5)nc4c3)ccnc2c1`, 70.2% (inactive); in that of `CCN(CC)CCCNCCCNc1cc(OC)cc2cccnc12`, 88.9% (inactive).
Still for that read-out and setting: in the case of `CCCCCCCCCCCCNc1ncnc2[nH]ncc12` it was 68.3% (inactive); in that of `CCCCCCCC/C=C/CCCCCCCC1=NC(C)(C)CN1CCO`, -38.9% (active).
For `O=C(CN1CCCCC1)Sc1nnc2sc3ccccc3n12`, the growth was 104% (inactive).
Regarding `c1cncc(CNc2ccccc2-c2nnc(Nc3ccc4c(c3)OCO4)o2)c1`, the growth was 19% (inactive).
The same measure, in the same setting: the result for `CC(=O)NC1(C(=O)O)CCCC1` reads 96.4% (inactive).
The same measure, in the same setting: in the case of `CCCCCCCCCCCCCCCCN=C(CC(=O)O)C(=O)O` it was 86.1% (inactive); in that of `c1ccc(N2CCN(c3nncc4ccccc34)CC2)nc1`, 102% (inactive); in that of `O=c1[nH]c(Cl)nc2c1cnn2-c1ccccc1`, 40.9% (inactive).
The same measure, in the same setting: in the case of `ClC1=C(Cl)C(Cl)=C(Cl)C1=C/C=C/c1ccccc1` it was -21.4% (active).
`CN(CC(=O)N(Cc1ccc(C2CCCCC2)cc1)c1ccc(C(=O)O)cc1)S(=O)(=O)c1c(F)c(F)c(F)c(F)c1F`: the growth was -28.2% (active).
The same measure, in the same setting: in the case of `COc1ccc(C2CC(c3cccc(Nc4ccnc5cc(Cl)ccc45)c3)=NN2C=O)cc1` (stereo not drawn) it was 7.54% (active); in that of `CCCCCCCCCCCCCCCCCC1=NC(C)(C)CN1CCO`, -42.9% (active).
`COc1ccc(CCN2CCCN3C2=Nc2ccccc2S3(=O)=O)cc1`: the growth was 19.4% (inactive).
Same read-out and setting: the result for `CCOC(=O)c1cc(-c2cccnc2)nc2c(Cl)cc(Cl)cc12` reads 88.9% (inactive); that for `CCC(C)(C)C(=O)O[C@H]1C[C@@H](C)C=C2C=C[C@H](C)[C@H](CC[C@@H]3C[C@@H](O)CC(=O)O3)[C@H]21`, 62.5% (inactive); that for `O=C1C(=O)c2ccc(Br)cc2-c2cc(Br)ccc21`, 10.1% (inactive).
For `CCOC(=O)c1c(C)c(C(=O)OCC)n(C)c1C`, the growth was 84.9% (inactive).
`COc1ncc(-c2ccc3nccc(C#CCN4CCN(S(C)(=O)=O)CC4)c3c2)cc1NS(=O)(=O)c1ccc(F)cc1F`: the growth was -7.81% (active).
On the same count and under the same terms, in the case of `COc1ccc2c3c(c(OCCCN(C)C)nc2c1)-c1ccc(Cl)cc1C3=O` it was -39.7% (active).
Still for that read-out and setting: in the case of `CC1=CC(=O)C(C(C)=Nc2ccccc2Cl)C(=O)O1` (stereo not drawn) it was 89.2% (inactive); in that of `C=C(C[C@](O)(C(=O)/C=C/c1ccc(Cl)cc1)C(=O)OC)c1ccccc1`, 40.8% (inactive); in that of `COc1cc(C2CC(c3ccc(C)cc3)=NN2C(C)=O)ccc1Oc1ccnc2cc(Cl)ccc12` (stereo not drawn), 74.5% (inactive).
On to `CSc1ncc2ncn(C3OC(CO)C(O)C3O)c2n1` (stereo not drawn), for which the growth was 99% (inactive).
The same measure, in the same setting: in the case of `COc1ccc2nc3cc(Cl)ccc3c(Nc3cc(C(C)C)c(O)cc3C)c2c1` it was -25.9% (active); in that of `O=C(Nc1ccc(Cl)cc1Cl)Nc1ccc(-c2cccnc2)cc1N1CCC(CO)CC1`, 17.8% (inactive); in that of `COc1ccc2c(c1)C(=O)c1c-2c(OCCCN(C)C)nc2cc(Br)ccc12`, -27.6% (active).
On to `CC(O)c1nc2c(c(=O)n(C)c(=O)n2C)n1C` (stereo not drawn), for which the growth is 96.3% (inactive).
The same measure, in the same setting: in the case of `COc1cc(Oc2cc(-c3cccnc3)ccc2NC(=O)Nc2ccc(F)cc2F)cc(OC)c1OC` it was 97.3% (inactive); in that of `O=C(/C=C/c1ccccc1Cl)c1ccc(O)cc1`, 30.6% (inactive).
The same measure, in the same setting: the result for `CN1CCN(Cc2ccc(NC(=O)c3[nH]ncc3Nc3ccnc4ccnn34)cc2)CC1` reads 54.6% (inactive).
In the case of `Cc1cc(C(C)(C)c2cc(C)c(O)c(CN(C)C)c2)cc(CN(C)C)c1O`, the growth was 100% (inactive).
As to `N#Cc1c(N)[nH]c(S)c1C#N`, the growth is 102% (inactive).

Values taken from PubChem BioAssay (NCI).
